The full list was thinned out, with hits kept by preference.
VHR inh color – blocks the human dual specificity phosphatase VHR1. P51452. recombinant VHR phosphatase, colorimetric substrate read-out. inhibition, % at 20 µM. 50,000 tested, 0.7% active. AID 1992; in the data active = inhibition above about 60%
Target sequence (P51452 whole entry, looked up): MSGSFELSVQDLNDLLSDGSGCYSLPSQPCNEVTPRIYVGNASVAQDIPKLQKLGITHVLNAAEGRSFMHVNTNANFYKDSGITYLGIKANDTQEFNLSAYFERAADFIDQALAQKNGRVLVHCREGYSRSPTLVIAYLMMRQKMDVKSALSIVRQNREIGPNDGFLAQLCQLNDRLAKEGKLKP
* = called active by the depositor.

For Nc1ccc(C2=Nc3cccc4cccc(c34)N2)cc1 the results were VHR inh color 84.6*.
`COC(=O)C1C2C(=O)N(c3ccc([N+](=O)[O-])cc3)C(=O)C12c1ccc(C)cc1` (stereo not drawn) gave VHR inh color 116.4*.
Screening Fc1c(F)c(C(F)(F)F)c(F)c(F)c1Oc1cccc2cccnc12 returned VHR inh color 97.8*.
For COc1ccc(-c2csc(Nc3ccc(N)cc3)n2)cc1OC the results were VHR inh color 90.1*.
Screening CCc1ccc(-n2c(C)cc(/C=C3/NC(=S)NC3=O)c2C)cc1 returned VHR inh color -16.1.
`CCCc1nn2c(N)c(/C=C3\C=C(Br)C=CC3=O)c(=O)nc2s1` gave VHR inh color -11.4.
Cc1ccc([N+](=O)[O-])cc1-c1ccc(/C=C2/C(=O)NC(=O)N(c3ccccc3)C2=O)o1 was read as VHR inh color 43.3.
`CC1=C(C(=O)OCC2CCCO2)C(c2cccc(C(F)(F)F)c2)C2=C(CC(C)(C)CC2=O)N1` (stereo not drawn) gave VHR inh color -5.9.
Screening CCC(Oc1ccccc1)C(=O)Nc1sc2c(c1C(N)=O)CCC(C(C)(C)C)C2 (stereo not drawn) returned VHR inh color -4.5.
For COc1ccc(C2/C(=C(\O)c3ccc(C)cc3)C(=O)C(=O)N2c2ccc(O)cc2)cc1 (stereo not drawn) the results were VHR inh color 3.1.
Screening CN1C(=O)NC(=O)/C(=C/c2cc(Cl)ccc2O)C1=O returned VHR inh color 29.6.
For COc1ccc(/C=C2/C(=O)N(c3cccc(C(F)(F)F)c3)N=C2C)cc1OC the results were VHR inh color -5.1.
S=C(NCCN1CCOCC1)Nc1ccccc1 was read as VHR inh color 98.8*.
`CCOc1ccc(Nc2nc(O)c(C3=c4cc(Br)ccc4=NC3=O)s2)cc1` gave VHR inh color -13.5.
CN1CN(Cc2ccccc2)CN/C1=N/[N+](=O)[O-] was read as VHR inh color -6.3.
Screening CC(=O)Nc1nonc1-c1nc2ccccc2n1Cc1ccc(C(C)(C)C)cc1 returned VHR inh color -10.8.
Screening Cc1ccc(OCC(=O)N2CCN(c3ccc([N+](=O)[O-])cc3)CC2)cc1 returned VHR inh color -0.4.
`Cc1ccc(-n2cc(/C=c3\sc4nc5cc(C)c(C)cc5n4c3=O)cn2)cc1C` gave VHR inh color 2.8.
S=C(NCCN1CCOCC1)Nc1cccc(Cl)c1 was read as VHR inh color 11.5.
`O=C(Nc1ccc(F)cc1)Nc1cccc2cccnc12` gave VHR inh color -11.9.
Screening CC(C)c1ccc(N2C(=O)NC(=O)/C(=C/c3ccc(Br)o3)C2=O)cc1 returned VHR inh color 81.6*.
`Cc1ccc(NC(=O)C2C3C4CCC(C4)C23)cc1` (stereo not drawn) gave VHR inh color -22.2.
COC(=O)c1ccc(/C=N/NC(=O)c2cc(-c3ccc4ccccc4c3)n[nH]2)cc1 was read as VHR inh color -2.6.
`COc1ccc(/C=C2\NC(=O)c3ccccc3C2=O)cc1` gave VHR inh color -17.9.
For CC(Oc1cccc(Cl)c1)C(=O)Nc1ccccc1C(=O)N1CCN(C)CC1 (stereo not drawn) the results were VHR inh color 3.1.
C=CCN(CC=C)C(=S)Nc1ccc2nc(-c3ccccc3)c(-c3ccccc3)nc2c1 was read as VHR inh color 1.1.
`O=C1NC(=O)N(c2ccc(Cl)cc2)C(=O)/C1=C/c1ccccc1` gave VHR inh color -28.6.
`COc1cc(/C=N/O)ccc1OCc1ccc(Cl)cc1` gave VHR inh color 104.7*.
For O=C1NC(=O)N(c2ccccc2)C(=O)/C1=C/c1ccc(-c2ccccc2C(=O)O)o1 the results were VHR inh color 7.5.
`COc1ccc(-c2ccc(/C=C3/C(=O)NC(=O)N(c4ccccc4)C3=O)o2)c([N+](=O)[O-])c1` gave VHR inh color 81.3*.
CCN(CC)CCOC(=O)c1ccc(O)c(OC)c1 was read as VHR inh color -32.9.
Screening COc1cc(/C=C2/C(=N)N3N=C(C(C)C)SC3=NC2=O)cc(Cl)c1OCCOc1ccccc1 returned VHR inh color 4.0.
COc1cc(/C=C2/C(=O)NC(=O)N(c3ccc(C(C)C)cc3)C2=O)cc(OC)c1O was read as VHR inh color 27.2.
For O=C1C2C(c3ccccc3)OC3(C(=O)c4ccccc4C3=O)C2C(=O)N1c1cccc(Cl)c1 (stereo not drawn) the results were VHR inh color -4.1.
For Cc1cc(/C=N\Nc2ccc([N+](=O)[O-])cn2)c(C)n1-c1ccc(O)cc1 the results were VHR inh color 84.9*.
CC(C)C1=NN2C(=N)/C(=C/c3ccc(Sc4ccc(Cl)cc4)o3)C(=O)N=C2S1 was read as VHR inh color 109.8*.
For COc1cc(C=Nc2ccc(Nc3ccccc3)cc2)ccc1OCc1ccccc1 the results were VHR inh color 2.1.
Screening CCCCCCCNC1CC(=O)N(c2ccc(C(=O)OCC)cc2)C1=O (stereo not drawn) returned VHR inh color -14.6.
Screening CCOc1ccc(/C=C2\SC(=NCc3ccccc3)N(Cc3ccccc3)C2=O)cc1 returned VHR inh color -52.8.

Assay outcomes (PubChem)
